aGal spleen mod – inhibits or activates alpha-galactosidase in human spleen homogenate; P06280; human spleen homogenate, 4MU-alpha-Gal fluorescence, 40 min; Potency, µM (titrated, usually from 80 µM), for inactives: top-dose activity change, negative = inhibition, hits mostly inhibitors; hit rate 0.008% among 240,000; AID 2107;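 further: potency means the concentration at half of the fitted maximal effect; 0% = enzyme with vehicle and -100% = no enzyme basal signal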
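Human spleen homogenate (1 ug) as enzyme source, 4-methylumbelliferyl-alpha-D-galactopyranoside 1 mM final, citrate/phosphate pH 5.0 with 0.01% Tween-20. Compounds 40 min at 37C, NaOH/glycine stop; fluorescence Ex 365/Em 440, Hill-fit AC50.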
ERK EGF block – inhibitors of EGF-stimulated ERK signaling pathway; hit rate 0.41% among 130,000; HEK293-V1b, EGF-stimulated phospho-ERK AlphaScreen; Potency, µM (series often up to 11.5 µM), inactives show at the top dose activity change, negative = inhibition, most hits filed as inhibitors; AID 1454;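 further: potency means the concentration at half of the fitted maximal effect; plate controls were stimulated vehicle wells for no effect and unstimulated vehicle basal for full effect; nearly all actives have a fitted effect of over 55% in size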
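HEK293 cells stably expressing V1b receptor, serum-reduced (1% FBS) overnight, got compound for 30 min at 37C, then 25 nM EGF for 5 min. Lysate phospho-ERK read by AlphaScreen SureFire; AC50 from Hill fits.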
GLA inh pH 4.5 – alpha-galactosidase A (human) inhibition, pH 4.5; P06280; purified enzyme, 4-MU-alpha-Gal fluorescence, pH 4.5; activity change, negative = inhibition, % at 105 µM; 230,000 tested, under 10 active;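 further: 0% = full activity with enzyme and -100% = basal without enzyme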
Target sequence (P06280 whole entry, looked up): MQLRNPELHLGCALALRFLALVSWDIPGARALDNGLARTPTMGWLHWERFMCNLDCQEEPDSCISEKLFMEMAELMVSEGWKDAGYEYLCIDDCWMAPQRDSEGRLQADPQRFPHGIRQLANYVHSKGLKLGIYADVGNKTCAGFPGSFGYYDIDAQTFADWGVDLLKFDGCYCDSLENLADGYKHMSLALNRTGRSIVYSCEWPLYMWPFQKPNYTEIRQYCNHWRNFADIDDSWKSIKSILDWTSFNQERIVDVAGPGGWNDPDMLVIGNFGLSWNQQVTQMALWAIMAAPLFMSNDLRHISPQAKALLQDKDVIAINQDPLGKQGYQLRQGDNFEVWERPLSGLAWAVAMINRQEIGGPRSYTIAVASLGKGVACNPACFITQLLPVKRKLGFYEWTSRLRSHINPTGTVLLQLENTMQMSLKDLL
HTT aggregate – mutant huntingtin aggregation inhibition. PC12 HttQ103-GFP aggregates, Acumen cytometry, 40 h. Potency, µM (series often up to 46.1 µM), inactives show top-dose activity change, negative = inhibition, most hits filed as inhibitors. hit rate 1.1% among 220,000; further: potency means the concentration at half of the fitted maximal effect; on the % scale 0 is the no-effect control and ±100 the full control effect; nearly all actives have a fitted effect of over 60% in size
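Huntingtin Q103 exon 1–GFP aggregates in induced PC12 cells (100 nM tebufenozide) were quantified by cytometry from lysates, with compounds dosed in titration.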
HTT cytoprotect – cytoprotection in Huntington HTT-Q103 PC12 cell model. PC12 HTT-Q103 induced, cytoprotection, ATP luminescence, 40 h. Potency, µM (top dose mostly 56.4 µM), without a hit: cytoprotection (ATP increase), usual class: activators. hit rate 0.14% among 230,000. AID 1471; further: potency means the concentration at half of the fitted maximal effect; % of control where 0% means no effect; nearly all actives have a fitted effect of over 45% in size
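Quantitative HTS on tebufenozide-induced (100 nM) PC12 cells expressing HTTQ103 exon 1–GFP; compounds tested as a concentration series; survival measured via cellular ATP.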
* hit, by the source's call; ? = inconclusive; · = not tested or not shown; ! = not confirmed by another sample; [ ] = dose if it differs, or a comment. This is a sample that favours compounds with a hit; in the whole collection about 1.2% have one here. The call rests on the fitted dose curve; in most records, active means well fitted curve in the direction sought with a large enough effect; inconclusive means small, poorly fitted or top-dose-only effect, or another doubt; inactive means no such curve, though single readings can be large; an effect the other way counts as inactive or inconclusive.

SMILES | aGal spleen mod | ERK EGF block | GLA inh pH 4.5 | HTT aggregate | HTT cytoprotect
O=C(CN1C(=O)C2CCCCC2C1=O)Nc1nc(-c2ccccn2)cs1 (centres undefined) | -1% | · | 9 | 11µM* | 13%
O=C(/C=C/c1c(C(=O)O)[nH]c2cc(Cl)cc(Cl)c12)Nc1ccccc1 | 4% | -9% | 0 | · | 4%
O=C(COC(=O)c1ccccc1C(=O)c1ccc(Cl)c([N+](=O)[O-])c1)NC1CC1 | -2% | -3% | 0 | ? | -130%
CC(C)N(CC(=O)Nc1ccc(Cl)cc1C(F)(F)F)C(=O)CCl | 1% | -6% | 1 | 14µM* | -7%
CC(C)C[C@H](NC(=O)[C@H](C)NC(=O)CNC(=O)[C@H](CCCCN)NC(=O)[C@H](CCCN=C(N)N)NC(=O)[C@H](C)NC(=O)[C@H](Cc1ccccc1)NC(=O)[C@@H](N)CCCN=C(N)N)C(=O)N[C@@H](CCCN=C(N)N)C(=O)N[C@@H](CCC(N)=O)C(=O)N[C@@H](CCCCN)C(=O)N[C@@H](CC(N)=O)C(=O)N[C@H](C(N)=O)C(C)C | 7% | · | · | · | ·
CCN1C(=O)N[C@@H](c2ccccc2)C1=O | 2%[29.1 µM] | 3%[25.7 µM] | 4 | -2%[20.6 µM] | -49%[17.1 µM]
Brc1cc2c(cc1Br)OCCOCCOCCOCCO2 | -10% | -5% | 2 | -7% | -35%
Cc1cccc(-n2c(-c3ccncc3)n[nH]c2=S)c1 | -6% | 4% | -10 | 4% | -1%[1.9 µM]
O=C(/C=C\c1cccs1)c1c(O)ccc2ccc(=O)oc12 | 0% | 12% | -14 | 11µM* | 12%[10 µM]
COc1cccc(CS(=O)(=O)c2nnnn2-c2ccccc2)c1 | -5% | 20% | -12 | · | ?
COc1ccc(CCNCc2csc3nc4ccccc4n23)cc1OC | 6% | · | 0 | 7.1µM* | -18%
Cc1cc(/C=C2/C(=O)N(C)C(=S)N2C)ccc1N1CCCC1 | -3% | 25µM* | -5 | -9% | -37%
COc1ccc2[nH]c3c(N4CCc5ccccc5C4)ncnc3c2c1 | 14% | 32µM* | -6 | -12%[9.22 µM] | -63%[10 µM]
Cc1ccc(C)c(NC(=O)c2cc3ccccn3n2)c1 | 1% | · | 5 | -9% | -31%[10 µM]
Cc1noc(C)c1C(=O)N1CCC[C@@]2(CCN(C(=O)Nc3cccc(C#N)c3)C2)C1 | 14% | 4% | · | · | -8%
CCc1c(C)c2cc(Cl)c(O)c(CN(C)C)c2oc1=O | ? | · | ? | 3.2µM* | -8%[0.074 µM]
CCCNC(=O)Cn1c(=O)/c(=C\c2ccc(-c3ccc([N+](=O)[O-])cc3)o2)s/c1=C\C(=O)C(C)(C)C | -6% | -8% | -5 | 14µM* | 20%[10 µM]
COc1ccc(CNC(=O)c2c(C)nc3ccccn23)cc1 | -6% | 3% | -1 | 25µM* | 22%[10 µM]
Brc1cc(Br)c2ncnc(N3CCCCC3)c2c1 | 1% | · | 1 | 11µM* | -8%[0.074 µM]
CCc1nnc(NC(=O)c2ccc(S(=O)(=O)N(CC(C)C)CC(C)C)cc2)o1 | 0% | 2% | 3 | 12% | -19%[10 µM]
COc1cc(OC)cc(-c2nnc(Nc3nc4c(F)cccc4s3)o2)c1 | 22% | · | 22 | -6% | 4%
O=S(=O)(c1cccc2cnccc12)N1CCCNCC1 | 1% | -1% | 4 | 13µM*! | ?
NC(C(=O)O)(c1ccc(P(=O)(O)O)cc1)C1CC1 (centres undefined) | 0% | · | · | · | -37%
COc1ccc(NC(=O)/C(Cl)=C(/Cl)S(=O)Cc2ccccc2)cn1 (centres undefined) | 1% | · | -24 | 5µM* | -91%
Cc1nc([N+](=O)[O-])c(Sc2nc3ccccc3[nH]2)n1Cc1ccccc1 | 6% | -1% | -14 | ? | ?
SMILES | aGal spleen mod | ERK EGF block | GLA inh pH 4.5 | HTT aggregate | HTT cytoprotect
CC(C)C(N)C(=O)O (centres undefined) | -3% | · | · | · | -19%
O=C1Nc2ccc(Br)cc2/C1=C/C(=O)c1ccc2c(c1)OCO2 | 11% | 32µM* | -9 | 7%[9.22 µM] | -10%[10 µM]
O=C(Nc1nc2ccccc2s1)c1ccc(OCC2CCCO2)cc1 (centres undefined) | -14% | · | 1 | 32µM* | -5%[10 µM]
CCC(=O)CC | 7% | · | · | · | ·
Cc1c(CNC2CCC(C)CC2)c(C(=O)O)c(C)n1Cc1ccccc1 (centres undefined) | 1% | 12% | 0 | -6% | -10%[10 µM]
COc1cccc(C(=O)N(Cc2nc(-c3ccc(C)cc3)no2)C(C)C)c1 | 1% | · | -7 | -2% | 17%[0.074 µM]
CN(C)c1ncnc2c1ncn2C1OC(CO)C(O)C1O (centres undefined) | -4% | · | -8 | 4.5µM* | -103%
Cc1ccc(-c2nc(CN3CCCCC3CCN3CCCC3=O)c(C)o2)o1 (centres undefined) | 1% | 10% | 9 | 24%[9.22 µM] | 4µM*
C[C@H]1[C@@H](OC(=O)CCC(=O)O)OC2OC3(C)CC[C@H]4[C@H](C)CC[C@@H]1[C@@]24OO3 (some centres undefined) | · | · | · | 3.2µM* | -97%
Cn1cc([N+](=O)[O-])c(C(=O)Nc2ccn(Cc3c(F)c(F)cc(F)c3F)n2)n1 | -10% | · | 2 | · | 10µM*
COc1ccc(N2CCN(C(=O)CSc3nnc(-c4cc5ccccc5cc4O)n3C)CC2)cc1 | -1% | · | 4 | 13µM* | -20%
CN(Cc1ccccc1)c1nc(-c2ccc([N+](=O)[O-])cc2)nc2ccccc12 | -2% | · | -26 | 19% | -21%
Cc1cc(Cl)ccc1OCC(=O)N1CCCN(C(=O)COc2ccc(Cl)cc2C)CC1 | 3% | 32µM* | ? | ? | -2%[10 µM]
Cc1ccc(Oc2ccc(NC(=O)c3ccco3)cc2)cc1 | 15% | · | -5 | 22µM* | -25%
O=C(O)C1CCC(CNc2c(NC3CCCCC3)c(=O)c2=O)CC1 (centres undefined) | · | · | · | · | 0%
Cc1nc2ccccc2n1CC(=O)N1CC(=O)Nc2ccccc21 | 1% | · | -6 | -10% | 11%
Cc1cccc(-n2c(SCC(=O)N3CC(=O)Nc4ccccc43)nc3ccccc3c2=O)c1C | -14% | 5% | -6 | ? | 0.89µM*
CC(C)(C)C(=O)NC(=S)NNC(=O)c1ccc(-c2ccccc2)cc1 | 9% | 11% | 4 | 8.9µM* | ?
CC1CC=CC2C1C(=O)N(Cc1ccccc1)C2c1ccc(F)c(Br)c1 (centres undefined) | 12% | · | · | · | ·
O=C(/C=C/c1ccccc1O)c1ccc(Cl)cc1 | -10% | 40µM* | -2 | -13%[9.22 µM] | -3%[10 µM]
Cc1ccccc1C(=O)Nc1nnc(-c2ccc(F)cc2)o1 | 4% | · | -2 | 10µM* | -47%
Cc1cnc(C(=O)Nc2cccc3cccnc23)cn1 | -2% | · | -23 | 0.89µM* | -75%
COCC(=O)N1CCC2(CC1)CN(Cc1ccc(C#N)cc1)C2 | -20% | -6% | · | · | -10%
CCC(=O)OC1C(N(C)C)CC(C)O[C@H]1O[C@H]1[C@H](C)[C@@H](O[C@H]2CC(OC)[C@@H](O)C(C)O2)[C@H](C)C(=O)O[C@@H](CC)[C@](C)(O)[C@@H](O)[C@H](C)C(=O)[C@@H](C)C[C@]1(C)O (some centres undefined) | · | · | · | 5% | 0%
Nc1nc(-c2ccccc2)c(-c2ccccc2)s1 | 5% | · | -1 | 7% | ?
CCCN1C(=O)/C(=C/c2ccc(OCC(=O)OCC)cc2)NC1=S | -3% | 32µM* | -2 | -5% | 14%
